# Inconclusive results are not listed. Activity calls are given as the source filed them. Rule for the calls: active = hit-call score of the fitted dose curve at least 0.9, where 1 is the maximum; inconclusive = response in the unintended direction; inactive = score below 0.9.
# Biological target: Steroid hormone receptor ERR1 (Homo sapiens) (UniProt P11474)
# Assay: ATG_ERRa_TRANS: Attagene TRANS-FACTORIAL HepG2 Assay for human Estrogen-Related Receptor alpha (ERRa) (AID 2282971)
# Conditions: HepG2 Attagene TRANS reporter, ERRa transactivation
# Description: ATG_TRANS is a cell-based, multiplexed-readout assay that uses HepG2, a human liver cell line, with measurements taken at 24 hours after chemical dosing in a 24-well plate.ATG_ERRa_TRANS is one of 30 assay component(s) measured or calculated from the ATG_TRANS assay. It is designed to make measurements of mRNA induction, a form of inducible reporter, as detected with fluorescence intensity signals by Reverse transcription polymerase chain reaction (RT-PCR) and Capillary electrophoresis technology.Data from the assay component ATG_ERRa_TRANS was analyzed into 1 assay endpoint. This assay endpoint, ATG_ERRa_TRANS, was analyzed in the positive analysis fitting direction relative to DMSO as the negative control and baseline of activity. Using a type of inducible reporter, measures of mRNA for gain-of-signal activity can be used to understand the reporter gene at the transcription factor-level as they relate to the gene ESRRA. Furthermore, this assay endpoint can be referred to as a primary readout, because this assay has produced multiple assay endpoints where this one serves a reporter gene function. To generalize the intended target to other relatable targets, this assay endpoint is annotated to the nuclear receptor intended target family, where the subfamily is steroidal.
# Human liver HepG2 cells are transiently transfected with multiple reporter transcription units (MRTUs) in 6-well plates using FuGene 6 reagent (Roche; 3 ml FuGene/1 mg DNA). The MRTU constructs are regulated by a cis-regulating element (promoter). […] A major difference between the CIS and TRANS system is that in CIS activities of endogenous TFs are measured, whereas the TRANS assay evaluates changes in activities of exogenous, chimeric NR-Gal4 proteins. […] At the end of 24 hour incubation, total RNA was isolated using TriZol reagent (Invitrogen). The isolated RNA is then reverse-transcribed using oligo(dT) primer and Mo-MLV reverse transcriptase (Invitrogen) with DNAse I (Ambion) treatment for 30 min. The one-tenth of the produced cDNA was amplified by PCR using Taq DNA polymerase (Invitrogen) and two reporter sequence-specific primers. The PCR products were fluorescently labeled by primer extension with 6-arboxyfluorescein (6-FAM) 5'-labeled reporter sequence-specific primer (2 min at 95 C, 20 s at 68 C and 10 min at 72 C) and these products were digested with 5U of HpaI (New England Biolabs) for 2h at 37 C. The fragments were purified using Qiaquick PCR columns (Qiagen), analyzed on an ABI 3130xL genetic analyzer (Applied Biosystems) with peak positions identified by using a set of X-rhodamine (ROX)-labeled MapMarker1000 molecular weight standards (BioVentures). The raw capillary electrophoresis data was processed using Attagraph software (Attagene).
# Sequence of Steroid hormone receptor ERR1 (Homo sapiens) (P11474 whole entry, looked up): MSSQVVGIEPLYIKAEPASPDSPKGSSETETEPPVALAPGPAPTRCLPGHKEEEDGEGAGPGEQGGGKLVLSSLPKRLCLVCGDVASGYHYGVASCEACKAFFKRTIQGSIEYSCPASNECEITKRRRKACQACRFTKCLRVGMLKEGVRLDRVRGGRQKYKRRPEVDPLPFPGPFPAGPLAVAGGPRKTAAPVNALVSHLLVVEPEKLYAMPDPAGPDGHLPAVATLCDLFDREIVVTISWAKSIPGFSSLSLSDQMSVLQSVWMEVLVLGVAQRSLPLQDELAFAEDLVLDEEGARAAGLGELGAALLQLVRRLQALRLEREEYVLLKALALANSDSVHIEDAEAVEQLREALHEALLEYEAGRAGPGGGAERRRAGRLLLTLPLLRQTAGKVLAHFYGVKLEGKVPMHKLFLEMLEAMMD
row,Compound,outcome
1,CO/C=C(/C(=O)OC)c1ccccc1Oc1cc(Oc2ccccc2C#N)ncn1,inactive
2,OC(c1ccc(Cl)cc1)(c1cncnc1)c1ccccc1Cl (centres undefined),inactive
3,CC(C)(C)c1ccc(CSc2cnn(C(C)(C)C)c(=O)c2Cl)cc1,inactive
4,O=C(Nc1ccccc1)Nc1ccnc(Cl)c1,inactive
5,N#Cc1nn(-c2c(Cl)cc(C(F)(F)F)cc2Cl)c(N)c1S(=O)C(F)(F)F (centres undefined),inactive
6,CNC(=O)ON=CC(C)(C)SC,inactive
7,COc1nc(NC(C)C)nc(NC(C)C)n1,inactive
8,CCCCOC(=O)c1ccccc1C(=O)OCCCC,inactive
9,COC(=O)c1ccccc1C(=O)OC,inactive
10,COC(=O)N(OC)c1ccccc1COc1ccn(-c2ccc(Cl)cc2)n1,inactive
11,CC1=C(C(=O)Nc2ccccc2)SCCO1,inactive
12,CCCCNC(=O)OCC#CI,inactive
13,CC(C)C1(C)N=C(c2nc3ccccc3cc2C(=O)O)NC1=O (centres undefined),inactive
14,CCNc1nc(Cl)nc(NCC)n1,inactive
15,CCNc1nc(Cl)nc(NC(C)C)n1,inactive
16,CON(C)C(=O)Nc1ccc(Cl)c(Cl)c1,inactive
17,COC(=O)C=C(C)OP(=O)(OC)OC,inactive
18,N#CC(CCc1ccc(Cl)cc1)(Cn1cncn1)c1ccccc1 (centres undefined),inactive
19,C=CCC1=C(C)C(OC(=O)C2C(C=C(C)C)C2(C)C)CC1=O (centres undefined),inactive
20,COP(=S)(OC)Oc1nc(Cl)c(Cl)cc1Cl,inactive
21,CC1COC(Cn2cncn2)(c2ccc(Oc3ccc(Cl)cc3)cc2Cl)O1 (centres undefined),inactive
22,CCc1nn(C)c(C(=O)NCc2ccc(C(C)(C)C)cc2)c1Cl,inactive
23,COC(=O)C(C)Oc1ccc(Oc2ccc(Cl)cc2Cl)cc1 (centres undefined),inactive
24,COc1cnc(OC)n2nc(NS(=O)(=O)c3c(OCC(F)F)cccc3C(F)(F)F)nc12,inactive
25,COc1ccc(C(c2ccc(OC)cc2)C(Cl)(Cl)Cl)cc1,inactive
26,N#Cc1cc(Br)c(O)c(Br)c1,inactive
27,C=CCC1=C(C)[C@@H](OC(=O)[C@@H]2[C@@H](C=C(C)C)C2(C)C)CC1=O,inactive
28,CCCN(CCC)c1c([N+](=O)[O-])cc(S(N)(=O)=O)cc1[N+](=O)[O-],inactive
29,COc1nc(C)nc(NC(=O)NS(=O)(=O)c2ccccc2CCC(F)(F)F)n1,inactive
